# Measured values reported in PubChem BioAssay (NCATS).
# Where “and” joins values, the source holds several entries; their conditions need not be identical. Equal values may be shown once. Records with an inconclusive call do not appear. Calls of active or inactive are those of the source. The call rests on the fitted dose curve; in most records, active means well fitted cell-killing curve with a large enough effect; inconclusive means small, poorly fitted or top-dose-only effect; inactive means no such curve, though single readings can be large or run the other way. Non-standard residues stand in square brackets, D forms with d. Residues, ends and D or L forms follow the SMILES beside them. *: point of attachment. Sta = CC(C)C[C@H](N)[C@@H](O)CC(=O)O; Isovaleryl = CC(C)CC(=O)*
# Test: qHTS of pediatric cancer cell lines to identify multiple opportunities for drug repurposing: Confirmatory screen for SK-N-MC cells (AID 1347111);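 further: cells exposed to compound for 48 h before the readout; nearly all actives have a fitted effect of over 70% in size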
# Details: SK-N-MC cell viability; series mostly up to 45.9 µM
# Text: Drug repurposing or repositioning has been offered as a strategy for drug development in oncology programs. This approach has special potential for childhood cancers and other rare or orphan diseases, where the expected return on new drug development has been a disincentive to pharmaceuticals.
# In this project we exploit the poly-pharmacology of drugs to discover new indications via phenotypic screening of a panel of 19 well-characterized cell lines derived from solid tumors seen in children and adolescents. The goal is to identify approved drugs with previously unrecognized anticancer properties that has the potential to reveal new mechanisms and biological processes involved in carcinogenesis or drug resistance. We employed a titration-based paradigm (quantitative high-throughput screening or qHTS), where all compounds were tested at multiple concentrations for their effect on cell viability. Concentration-response curves (CRCs) were derived directly from the primary screen, and both potency and efficacy values were used to identify compounds with robust bioactivity profiles. We screened the NIH Chemical Genomics Center (NCGC) Pharmaceutical Collection (NPC) and Mechanism Interrogation Plate (MIPE) small molecule collections of approved and investigational compounds against these cell lines; and measured metabolically active cells after 48 hours of compound treatment as a proxy for cell viability.
# Assay Submitter: Nathalia J. Martinez, National Center for Advancing Translational Sciences, National Institutes of Health, Rockville, MD, USA; email: natalia.martinez@nih.gov
# [1] Shen, M et al. Quantitative high-throughput phenotypic screening of pediatric cancer cell lines identifies multiple opportunities for drug repurposing. Oncotarget 2017 Dec 19;9(4):4758-4772. PMID 29435139.
# The cells were obtained from University of North Carolina (UNC), Pediatric Preclinical Testing Program (PPT), and Coriell Institute (CI).
# qHTS cell viability assay:
# Cells were assayed in growth media at a density of 500-1,000 cells/well. Five microliters of cells were dispensed into 1,536-well, white, solid-bottom, TC-treated plates (Greiner Bio One) using a multidrop dispenser and incubated at 37 degrees C, 5% CO2, under a humidified atmosphere for 5 hours. Twenty-three nanoliters of compounds and controls (neutral control DMSO or positive control bortezomib at final concentration of 2.3 µM) were subsequently transferred by Kalypsys pintool. For primary screens, the MIPE collection was tested at 11-point dilutions (final concentrations range from 0.78 nM to 46 µM) and the NPC collection at 8-point dilutions (final concentrations range from 0.59nM to 46 µM). Compounds tested in follow-up screens were assayed at 11-point dilutions. Cells were incubated for 48 hours, followed by addition of 3 uL of CellTiter-Glo (Promega). After a 15 min incubation at room temperature, samples were analyzed for luminescence intensity using a ViewLux High-throughput CCD imager equipped with clear filters.
# Potency means the concentration at half of the fitted maximal effect.
row,Structure (SMILES),Potency
1,CC(=O)O[C@H]1C(=O)[C@@]2(C)C([C@H](OC(=O)c3ccccc3)[C@]3(O)C[C@H](OC(=O)[C@H](O)[C@@H](NC(=O)c4ccccc4)c4ccccc4)C(C)=C1C3(C)C)[C@]1(OC(C)=O)CO[C@@H]1C[C@@H]2O (stereo partly drawn),0.0117 µM (active)
2,Nc1nc(OCc2ccccc2)c2[nH]cnc2n1,inactive
3,Clc1ccc(C(Cn2ccnc2)OCc2ccc(Sc3ccccc3)cc2)c(Cl)c1 (stereo not drawn),18.5 µM (active)
4,Oc1ccc(-c2nc(-c3ccc(F)cc3)c(-c3ccncc3)[nH]2)cc1,1.17 µM (active)
5,c1cnc2cc3c(cc2n1)C1CNCC3C1,inactive
6,Cc1c(C(=O)NN2CCCCC2)nn(-c2ccc(Cl)cc2Cl)c1-c1ccc(Cl)cc1,7.37 µM (active)
7,CC(C)CC(=O)N[C@H](C(=O)N[C@H](C(=O)N[C@@H](CC(C)C)[C@@H](O)CC(=O)N[C@@H](C)C(=O)N[C@@H](CC(C)C)[C@@H](O)CC(=O)O)C(C)C)C(C)C (Isovaleryl-VV[Sta]A[Sta]-OH),5.22 µM (active)
8,Clc1ccc(C(Cn2ccnc2)OCc2ccsc2Cl)c(Cl)c1 (stereo not drawn),11.7 µM (active)
9,CCCCc1ccc2nc(NC(=O)OC)[nH]c2c1,0.329 µM (active)
10,CN(C)c1ccc2nc3ccc(=[N+](C)C)cc-3sc2c1,1.17 µM (active)
11,CCc1nc(N)nc(N)c1-c1ccc(Cl)cc1,1.31 µM (active)
12,CC[C@]1(O)C[C@H]2CN(CCc3c([nH]c4ccccc34)[C@@](C(=O)OC)(c3cc4c(cc3OC)N(C=O)[C@H]3[C@@](O)(C(=O)OC)[C@H](OC(C)=O)[C@]5(CC)C=CCN6CC[C@]43[C@@H]65)C2)C1,23.3 nM (active) and 104 nM (active)
13,CCN(CC)CCOc1ccc(Nc2ncc3cc(-c4c(Cl)cccc4Cl)c(=O)n(C)c3n2)cc1,0.293 µM (active)
14,O=C(CCc1ccc(O)cc1)c1c(O)cc(O)cc1O,inactive
15,CCCOc1ccc2nc(NC(=O)OC)[nH]c2c1,1.31 µM (active)
16,O=C(NCC1CCCCN1)c1cc(OCC(F)(F)F)ccc1OCC(F)(F)F (stereo not drawn),7.37 µM (active)
17,Cc1cc(C2CCCCC2)n(O)c(=O)c1,5.22 µM (active)
18,Cc1ccc(Nc2nccc(N(C)c3ccc4c(C)n(C)nc4c3)n2)cc1S(N)(=O)=O,18.5 µM (active)
19,CCN(CCO)CCCC(C)Nc1ccnc2cc(Cl)ccc12 (stereo not drawn),inactive
20,Nc1nc(Cl)nc2c1ncn2[C@H]1C[C@H](O)[C@@H](CO)O1,6.57 µM (active)
21,CC(C)C[C@H](NC(=O)[C@H](Cc1ccccc1)NC(=O)c1cnccn1)B(O)O,0.0131 µM (active)
22,O=C1c2c(O)cc(O)cc2OC(c2ccc(O)c(O)c2)C1O (stereo not drawn),inactive
23,CC1(C)C(=O)N(CCN2CCC(C(=O)c3ccc(F)cc3)CC2)c2ccccc21,3.29 µM (active)
